Results reported in PubChem BioAssay AID1850 (Southern Research Specialized Biocontainment Screening …, 2009).
Screen size: about 310,000 compounds; about 1,000 (0.32%) were called active. These entries were drawn from the full list. Entries with a potency or affinity are not part of this list. Values without a mark were called inactive. The rule behind the calls is not given here.

Test: Inhibition of PhoP regulon, Salmonella typhi GFP reporter cells, confirmation, 4 h (AID 1850);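 note: 0% = induced wells with vehicle and 100% = uninduced wells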
Details: Salmonella Typhi PhoP-promoter GFP reporter, fluorescence, at 50 µM, active compounds read high

SMILES | inhibition
O=C(Nc1cccc(S(=O)(=O)N2CCCC2)c1)c1ccncc1 | -14.8%
Nc1c(Cl)ncnc1N/N=C/c1ccc2ccccc2n1 | 8.37%
Nc1c(Cl)ncnc1N/N=C/c1ccncc1 | 5.13%
O=C(C[n+]1cc(Br)cc2ccccc21)c1ccc(Br)cc1 | 5.62%
O=C(C[n+]1cc(Br)cc2ccccc21)c1ccccc1 | 22%
CCCNC(=O)CSc1nnc(-c2ccc(F)cc2)o1 | -7.43%
CC1CN(CC(O)COc2ccc(C#N)cc2)CCN1CC(O)COc1ccc(C#N)cc1 (stereo not drawn) | 9.68%
O=C(Cc1cccs1)Nc1cccc([N+](=O)[O-])c1 | 0.05%
O=C(Nc1cccc([N+](=O)[O-])c1)Nc1cccc([N+](=O)[O-])c1 | 1.71%
CN(C)S(=O)(=O)c1cccc(-c2csc(=Nc3ccccc3)n2CCCN2CCOCC2)c1 | 4.21%
Cc1ccc(C(=O)c2no[n+]([O-])c2C(=O)c2ccc(C)cc2)cc1 | 19.9%
COc1ccc(C(=O)c2no[n+]([O-])c2C(=O)c2ccc(OC)cc2)cc1 | 21.3%
O=C(NCCN1CCOCC1)c1ccc2c(c1)N(Cc1c(F)cccc1Cl)C(=O)c1ccccc1S2 | -4.77%
CCc1nnc(NC(=O)c2cccc(S(=O)(=O)N3CCc4ccccc43)c2)s1 | -12.3%
Oc1c(Cl)cc(Cl)cc1/C=N/c1ncn[nH]1 | 3.2%
Oc1c(Br)cccc1/C=N/c1ncn[nH]1 | -5.35%
O=[N+]([O-])C(=C1Nc2ccccc2N1)C(Cl)=C(Cl)Cl | -0.56%
O=[N+]([O-])C(=C1Nc2ccccc2N1)/C(Cl)=C(/Cl)Br | -3.57%
Cc1ccc(S(=O)(=O)NCCC(=O)Nc2ccncc2)cc1C | 9.54%
COCCNC(=O)C1CC(c2ccc(F)cc2)=NO1 (stereo not drawn) | -13.4%
Cc1ccc(S(=O)(=O)N2CCCC2C(=O)NCc2ccccc2F)cc1 (stereo not drawn) | -7.81%
CCN(CC)CCCn1c2c(c(SCC(=O)Nc3ccc4c(c3)OCCO4)nc1=O)CCC2 | 11.9%
Cc1ccsc1CN(C)C(=O)CCc1nnc(COc2ccccc2)o1 | -5.48%
Cc1[nH]n(-c2ccccc2)c(=O)c1/C=N/NC(=O)COc1ccccc1[N+](=O)[O-] | -5.18%
Cc1ccc(OCC(=O)N/N=C\c2c(C)n(C)c3ccccc23)c([N+](=O)[O-])c1 | -4.6%

SMILES | inhibition
COCCNC(=O)c1onc(CS(=O)(=O)c2cc(C)cc(C)c2)c1C(=O)NCCOC | 5.4%
O=C(NCc1ccc2c(c1)OCO2)c1cccc([N+](=O)[O-])c1 | -1.83%
COc1ccc(/C=C2/C(=O)N(c3nc4ccccc4s3)N=C2CSc2ccc(Cl)cc2)cc1 | 3.84%
CC(C)N1CCc2c(sc(NC(=O)c3ccc([N+](=O)[O-])o3)c2C(N)=O)C1 | -4.77%
NC(=O)c1c(NC(=O)c2ccc([N+](=O)[O-])o2)sc2c1CCCC2 | -5.17%
Cn1c(=O)cc(OCCCC(=O)NCc2cccnc2)c2ccccc21 | 0.57%
COc1ccccc1N1C(=O)c2cccnc2C1=O | -1.48%
CCc1ccc(/C=C/C(=O)c2cc(Br)ccc(=O)c2O)cc1 | -13.9%
Cc1cccc(/C=C/C(=O)c2cc(Br)ccc(=O)c2O)c1 | 4.56%
CCOC(=O)C1(CC)CC(CSc2nc3ccccc3[nH]2)OC1=O (stereo not drawn) | 5.22%
O=C(O)c1cccnc1Sc1ccccc1Cl | -7.16%
c1ccc(CN2CCN(Cc3c[nH]c4ccccc34)CC2)cc1 | 1.99%
Clc1ccccc1N1CCN(Cc2c[nH]c3ccccc23)CC1 | -13.8%
Nc1ccc(Sc2ccc([N+](=O)[O-])cc2)cc1 | -7.65%
Nc1ccccc1SC(C[N+](=O)[O-])c1ccccc1 (stereo not drawn) | 15.4%
COc1cc(/C=N/NC(=O)c2ccncc2)ccc1Oc1ccc([N+](=O)[O-])cn1 | 4.23%
O=c1c2ccccc2n(CC(O)CN2CCCCC2)c2ccccc12 (stereo not drawn) | -2.95%
COc1ccc(OCC(O)CNCc2ccco2)cc1 (stereo not drawn) | 0.683%
OC(CN1CCCCC1)Cn1c2ccccc2c2ccccc21 (stereo not drawn) | -5.86%
OC(CNCc1ccco1)Cn1c2ccccc2c2ccccc21 (stereo not drawn) | 1.11%
CC1(C)CC(OC(=O)c2ccco2)CC(C)(C)N1O | -11.8%
CCn1nc(C(=O)OCC(=O)N(CC(C)C)c2c(N)n(Cc3ccccc3)c(=O)[nH]c2=O)c2ccccc2c1=O | -10.1%
Cc1csc(NC(=O)CSc2nnc3c4ccccc4nc(C(C)(C)C)n23)n1 | -6.02%
CN(C)/C=C/c1onc(-c2c(F)cccc2Cl)c1C#N | -0.05%
COc1ccc(-n2c(-c3ccc(Br)cc3)c[n+]3c2CCc2ccccc2-3)cc1 | 13.6%

SMILES | inhibition
Brc1ccc(-c2cn3c(n2)CCc2ccc4cccnc4c2-3)cc1 | 1.82%
COc1ccc(-c2nc(CS(=O)(=O)CC(=O)Nc3cccc(C(C)=O)c3)c(C)o2)cc1 | -8.19%
CC(=O)c1ccc(O)c(CSc2nncn2C)c1 | -0.79%
COC(=O)C1=C(C)N(Cc2ccccc2)C(=NCc2ccccc2)N[C@H]1c1cccc(F)c1 | -0.78%
COC(=O)C1=C(C)N(Cc2ccccc2)C(=NCc2ccc(OC)cc2)N[C@H]1c1cccc(F)c1 | 10.3%
CCCNC(=O)c1cc(-c2ccccc2)c(N2CCCCC2)s1 | 9.44%
CCCCc1ccc(NC(=O)CSc2nc(=O)n(CCN(C)C)c3c2CCC3)cc1 | 11.9%
Cc1cccc(NC(=O)c2cc(S(=O)(=O)N(C)c3ccc(F)cc3)ccc2Cl)n1 | 8.42%
c1ccc(Nc2ccccn2)nc1 | -2.23%
Oc1ccccc1Nc1ccccn1 | -1.96%
Cc1ccc(S(=O)(=O)N2CCC(C(=O)O)CC2)cc1 | -0.71%
CCOCCCn1c(=S)[nH]c2cc(C(=O)NCCc3ccc(OC)c(OC)c3)ccc2c1=O | 3.11%
CCCC(CCC)C(=O)Nc1ccc2c(c1)N(C(=O)CN1CCN(C)CC1)c1ccccc1CC2 | 5.91%
COC(=O)/C(=C\C(=O)c1ccccc1)Nc1ccc(OC)cc1 | -7.68%
Cc1ccc(NC(=O)NNC(=O)c2ccccc2)cc1 | 1.31%
C/C(=C\C(=O)c1ccccc1)Nc1ccc(O)cc1 | -9.8%
Cc1ccc(NC(=O)c2ccccc2)cc1 | -5.33%
O=C(NCc1ccc(Cl)cc1)N1CCc2ccccc2C1 | 2.15%
COc1ccc2c(c1)CC/C(=C\c1ccc(C)o1)C2=O | -3.7%
CC1Cc2ccccc2N1Cc1nc2scc(-c3cccs3)c2c(=O)[nH]1 (stereo not drawn) | 0.2%
CC1CC(C)CN(C(=O)COC(=O)c2ccc[nH]c2=O)C1 (stereo not drawn) | -8.36%
O=C(OCC(=O)N1CCOCC1)c1ccccc1O | 5.57%
CCCC(=O)N1CCN(c2nc3ccccc3s2)CC1 | -3.88%
Cc1ccc2c(Cl)cc(Cl)c(OCC(=O)NC(C)(C)C)c2n1 | -16.9%
Cc1ccc2c(Cl)cc(Cl)c(OCC(=O)N(C(C)C)C(C)C)c2n1 | -1.43%

SMILES | inhibition
COc1cccc(C(=O)NC2CCCc3ccccc32)c1OC (stereo not drawn) | -9.26%
CS(=O)(=O)N(CCc1ccccc1)CC(=O)N1CCN(c2ccccc2)CC1 | -4.94%
COc1ccc(CCNC(=O)COC(=O)C23CC4CC(CC(C4)C2)C3)cc1 | -12.8%
CCc1ccccc1NC(=S)N1CCCCCC1 | -5.25%
Cc1cc([N+](=O)[O-])nn1CC(=O)N/N=C/c1ccc(O)cc1O | 18.8%
O=C(Cn1cncn1)N/N=C/c1ccccc1Cl | -13.1%
O=C(Cn1cncn1)N/N=C/c1cccc2ccccc12 | -7.61%
Cc1cc([N+](=O)[O-])nn1CC(=O)N/N=C/c1ccccc1Br | 13.2%
O=C(NCC1CCCO1)c1cccc(Oc2ccccc2)c1 (stereo not drawn) | -8.15%
Oc1c(Br)cc(Br)cc1C=Nc1cccnc1 | 7.09%
O=C(O)c1ccccc1N/N=C/c1cc(Br)cc(Br)c1O | 5.52%
O=C(O)c1cccc(N/N=C/c2cc(Br)cc(Br)c2O)c1 | -6.95%
Cc1cccc(N=Cc2cc(Br)cc(Cl)c2O)c1 | 10.7%
Brc1cccc(C=Nc2cccc3ncccc23)c1 | -0.83%
CN(C)c1ccc(C(=O)N/N=C/c2cc(Br)cc(Br)c2O)cc1 | -1.06%
Cc1onc(-c2ccccc2Cl)c1C(=O)Nc1ccccc1C(N)=O | 7.75%
O=C(Nc1nnc(-c2ccc(F)cc2)s1)c1ccco1 | 2.98%
O=C(O)/C(=C\c1cccs1)c1ccc(F)cc1 | -11.8%
CNC(=O)C1C2C=CC3(O2)C1C(=O)N(CCOC)C3C(=O)NCc1ccc(OC)cc1 (stereo not drawn) | 16.8%
CC1CCCCC1NC(=O)CN(C)S(=O)(=O)c1cccc2cccnc12 (stereo not drawn) | 10.4%
CC(=O)c1c(C(C)=O)c(C)n(-c2ccc(N)c(C)c2)c1C | -3.65%
Cc1ccc(/C=C/C(=O)c2ccccc(=O)c2O)c(C)c1 | -6.97%
Cc1ccc(C)c(/C=C/C(=O)c2ccccc(=O)c2O)c1 | -3.4%
